Results from PubChem BioAssay.

Columns and labels:
[1] = system: Botulinum neurotoxin type F light chain protease (Clostridium botulinum); assay: Clostridium botulinum type F light chain protease inhibitors, microsphere substrate cleavage, validation (AID 588459); settings: multiplex microsphere protease substrate cleavage assay, flow cytometry; at 10 µM; stronger effect = higher value
[2] = target: Botulinum neurotoxin type A (Clostridium botulinum) (UniProt P0DPI0); assay: BoNT/A light chain protease inhibitors, biochemical, multiplex microsphere flow cytometry, validation set (AID 588460); settings: at 10 µM, stronger effect = higher value
[3] = target: Lethal factor (Bacillus anthracis) (UniProt P15917); assay: Bacillus anthracis lethal factor inhibition, microsphere flow cytometry protease assay, validation at 10 µM (AID 588461); settings: multiplex microsphere protease cleavage assay, stronger effect = higher value

Measured: inhibition

COc1ccc(C2CC(c3ccc([N+](=O)[O-])cc3)=NN2C(=O)c2ccccc2)cc1OC (centres undefined)
inactive: [1] 10.2% | [2] 7.9% | [3] 2.3%

NC(N)=N/N=C/c1cccc(Cl)c1Cl
inactive: [1] 0.9% | [2] 1.3% | [3] -3.3%

Cc1ccc2c(c1)c1c3n2CCCN(Cc2ccccc2)C3CCC1 (centres undefined)
inactive: [1] -0.2% | [2] -0.1% | [3] -3%

NC(=O)c1c(-c2ccccc2)oc2ccc(O)cc12
inactive: [1] -1.9% | [2] -0.3% | [3] -5.1%

Cc1ccc(N2CCN(C(=S)c3ccc(-c4cccc([N+](=O)[O-])c4)o3)CC2)cc1
inactive: [1] -0.6% | [2] -1.4% | [3] -5.3%

CC(=O)OC(C)C[N+](C)(C)C (centres undefined)
inactive: [1] 0.7% | [2] 0.6% | [3] -5.8%

COc1cccc(=O)c2c(C)n(CC(=O)c3ccccc3)c(C)c12
inactive: [1] -4.4% | [2] 0.1% | [3] -9.8%

COc1ccc(-c2cc3cc(OC)c(OC)cc3c(C)n2)cc1
inactive: [1] -3.3% | [2] 1.2% | [3] 4.5%

CCN(CC)C1=C(Cl)C(=O)C(Cl)C12OCCO2 (centres undefined)
inactive: [1] 1% | [2] 0.6% | [3] -1%

CC(C)(C)NCC(O)COc1ccccc1C(=O)CCc1ccccc1 (centres undefined)
inactive: [1] -5.8% | [2] -2% | [3] -4.9%

CCCN(CCC)S(=O)(=O)c1ccc(C(=O)O)cc1
inactive: [1] 2.8% | [2] 1.1% | [3] 0%

COc1ccc(C2C3=C(CC(C)(C)CC3=O)N(C)C3=C2C(=O)CC(C)(C)C3)cc1
inactive: [1] 2% | [2] 0.4% | [3] -5.6%

CCCCN1C[C@H](O)[C@@H](O)[C@H](O)[C@H]1CO
inactive: [1] 1.9% | [2] -1% | [3] 0.7%

N=C1C(c2ccccc2)=C(O)CN1CCCO
inactive: [1] -2.6% | [2] -1.3% | [3] -5%

CCCNC(C)C(=O)Nc1ccccc1C (centres undefined)
inactive: [1] 0.2% | [2] 0.2% | [3] -4.8%

Cc1oc2cc(O)cc(O)c2c(=O)c1-c1ccc2c(c1)OCCCO2
inactive: [1] 1.4% | [2] -0.4% | [3] -5.8%

COc1cccc(-n2cc(CNCc3c(C(=O)N(C)C)nc4ccc(Cl)cn34)cn2)c1
inactive: [1] 1.3% | [2] -0.7% | [3] 7.5%

O=c1c2[nH]c3ccccc3c2ncn1CCC1=CCCCC1
inactive: [1] 4.3% | [2] 0.9% | [3] -3.1%

CCOc1ccc2oc(-c3ccccc3)c(C(=O)O)c2c1
inactive: [1] -1.1% | [2] -0.2% | [3] -3.1%

CSCC[C@H](NC(=O)NC1CCCC1)C(=O)O
inactive: [1] 0.9% | [2] 0.2% | [3] -0.2%

O=C(CNC(=O)OCc1ccccc1)NC1CCCCCC1
inactive: [1] -1% | [2] -1.8% | [3] -3.4%

COC(=O)CSc1nc2ccc(N)cc2s1
inactive: [1] 2.6% | [2] -1% | [3] 1.5%

Cc1ncc([N+](=O)[O-])n1CCO
inactive: [1] 3% | [2] -0.4% | [3] -4.2%

O=C(c1ccc([N+](=O)[O-])cc1)N1CCSC1c1ccccc1Cl (centres undefined)
inactive: [1] -3.8% | [2] -0.1% | [3] -1.3%

Cc1ccc2nc(N=C(N)N)nc(C)c2c1
inactive: [1] 3.2% | [2] -0.2% | [3] -12.1%

CCN(CC)C(=O)c1sc(NC(=O)c2c(OC)cccc2OC)c(C#N)c1C
inactive: [1] 6% | [2] 2.1% | [3] 3.6%

COc1ccc(C2c3c(n[nH]c3C)CC(C)(O)C2C(C)=O)cc1OC (centres undefined)
inactive: [1] 4% | [2] 0.1% | [3] -2.7%

CCOc1ccc(C(=O)Nc2ccc(N3CCN(C(C)=O)CC3)cc2)cc1[N+](=O)[O-]
inactive: [1] 1.6% | [2] 0% | [3] 0.9%

CC(=O)Nc1ccc2[nH]c(C)c(CC=C(Cl)Cl)c(=O)c2c1
inactive: [1] -0.7% | [2] -1.7% | [3] -4.2%

CC1(C)C(=O)OC(/C=C\c2ccccc2)C(C)(C)C1=O (centres undefined)
inactive: [1] 1.5% | [2] 0.1% | [3] 4.5%

Cc1cnc(C(=O)N2CCCC(C(=O)c3ccc(Cl)cc3C)C2)cn1 (centres undefined)
inactive: [1] 1.4% | [2] 0.4% | [3] -0.9%

COc1cc(NS(=O)(=O)c2ccc(N)cc2)nc(OC)n1
inactive: [1] 1.2% | [2] 1.1% | [3] 0.1%

COc1cc(OC)c2c(C)c(Cl)c(=O)oc2c1
inactive: [1] 1.9% | [2] -0.8% | [3] -3.3%

C1CCC(C(CC2CCCCN2)C2CCCCC2)CC1 (centres undefined)
inactive: [1] -7.7% | [2] 0.4% | [3] -14.1%

COc1ccccc1C(CC(=O)Nc1ccccc1C)c1ccc(OC(C)C)cc1 (centres undefined)
inactive: [1] -0.1% | [2] -0.8% | [3] -7.4%

COc1ccc(C(=O)OCc2cc3cccc(C)c3[nH]c2=O)cc1
inactive: [1] 0.3% | [2] 0.7% | [3] -0.5%

CCc1cc2c(=O)c(-c3ccc4c(c3)OCCO4)coc2c(CN2CCCCC2C)c1O (centres undefined)
inactive: [1] 2.5% | [2] 0.3% | [3] -1%

CCN(CC)C(=O)N1CCN(C)CC1
inactive: [1] -3.4% | [2] -0.7% | [3] 4.2%

Cn1c(=O)[nH]c(=O)c2c1nc(NCc1ccco1)n2CCCc1ccccc1
inactive: [1] -0.8% | [2] -0.7% | [3] 0.5%

COc1ccc(N2C(=O)C3C(C2=O)C(C(=O)c2ccccc2)N2CCCC32)cc1 (centres undefined)
inactive: [1] 1.6% | [2] -0.2% | [3] -3.5%

Cn1c(=S)n(C)c2ccccc21
inactive: [1] 4% | [2] 0.1% | [3] 2.8%

CC(=O)OC[C@H]1O[C@@H](n2ncc(=O)[nH]c2=O)[C@H](OC(C)=O)[C@@H]1OC(C)=O
inactive: [1] -0.5% | [2] -0.3% | [3] 3.7%

COC(=O)c1ccc(OCCCCN2CC(C)OC(C)C2)cc1 (centres undefined)
inactive: [1] -4.5% | [2] 0.2% | [3] 4%

COC(=O)c1[nH]c2ccc(C)cc2c1NC(=O)CN1CCc2cc(OC)c(OC)cc2C1
inactive: [1] -1.9% | [2] -1.7% | [3] 2.1%

CCCCOC(=O)c1ccc(N)cc1
inactive: [1] 3.6% | [2] -1.1% | [3] 2.2%

O=C(O)CCCCCCNC(=O)c1cncc(O)c1
inactive: [1] -1.8% | [2] 0.2% | [3] 7.5%

CC[C@]1(O)CC2CN(CCc3c([nH]c4ccccc34)[C@@](C(=O)OC)(c3cc4c(cc3OC)N(C=O)[C@H]3[C@@](O)(C(=O)OC)[C@H](OC(C)=O)[C@]5(CC)C=CCN6CC[C@]43[C@@H]65)C2)C1 (some centres undefined)
inactive: [1] 1.5% | [2] 0% | [3] -12.5%

Cc1ccc(S(=O)(=O)NC(C(=O)Oc2ccc3c(C(F)(F)F)cc(=O)oc3c2)c2ccccc2)cc1 (centres undefined)
inactive: [1] 1.6% | [2] 1.4% | [3] -1.3%

O=C(O)C[C@@H](O)C(=O)O
inactive: [1] 0.4% | [2] -0.4% | [3] -1.2%

CC(=O)N1CC2(C)CN(C(C)=O)CC(C)(C1)C2
inactive: [1] -2.3% | [2] -1.6% | [3] 7.3%

O=C1C2C3C=CC(C4CC34)C2C(=O)N1/N=C/c1ccc(-c2ccc([N+](=O)[O-])cc2)o1 (centres undefined)
inactive: [1] 2.1% | [2] 3.4% | [3] -1.8%

COc1ccc(NC(=S)N2CCN(CCN3C(=O)c4cccc5cccc(c45)C3=O)CC2)cc1
inactive: [1] 2.5% | [2] 1.6% | [3] -3.3%

CCc1cc2c(C)cc(=O)oc2cc1OC(=O)C1CCCN1C(=O)OC(C)(C)C (centres undefined)
inactive: [1] 0.1% | [2] -1.6% | [3] -1.1%

COc1ccc2c3c([nH]c2c1)C1(NCC3)C(=O)Nc2ccccc21 (centres undefined)
inactive: [1] -3% | [2] -0.7% | [3] -4.5%

CCN(CC)CCCNC(=O)C1c2ccccc2Oc2ccccc21
inactive: [1] 4.2% | [2] 0.7% | [3] -0.4%

COCCc1ccc(OCC(O)CNC(C)C)cc1 (centres undefined)
inactive: [1] -1.4% | [2] -1.4% | [3] -2.9%

COc1ccc(-c2nc(NC(C)=O)sc2-c2ccc(OC)cc2)cc1
inactive: [1] 3% | [2] 1% | [3] 2.3%

COc1ccccc1OCC(=O)O
inactive: [1] 1% | [2] -0.9% | [3] -1.4%

CC(C)OC(=O)CC12CN3CN(C1)CC(CC(=O)OC(C)C)(C3)C2=O
inactive: [1] 1.8% | [2] -0.4% | [3] 6.1%

CC(CCc1ccccc1)NCC(O)c1ccc(O)c(C(N)=O)c1 (centres undefined)
inactive: [1] -1% | [2] -1.4% | [3] 0.1%

CN(Cc1c(C(=O)N(C)Cc2ccccc2)nc2ccccn12)CC1Cc2ccccc2O1 (centres undefined)
inactive: [1] 4.4% | [2] 0.4% | [3] -5.9%

C=C(C)[C@@H]1CC=C(CN2CCC(N3CCC(C(=O)N4CCCC4)CC3)CC2)CC1
inactive: [1] 7.8% | [2] 0.8% | [3] -0.3%

CC1=C/C(=N\N=C2\NC(=O)C(CC(=O)Nc3ccccc3F)S2)CC(C)(C)C1 (centres undefined)
inactive: [1] -1.1% | [2] 0.8% | [3] 2.8%
